Test results from article PMC7862700, “An all-to-all approach to the identification of sequence-specific readers for epigenetic DNA modifications on cytosine”.

Legend:
Test in all cases: DAPPL (digital affinity profiling via proximity ligation, sequencing); 10 mM Tris-HCl pH 7.5, 50 mM NaCl, 1 mM DTT, 4% glycerol, room temperature, 30 min; GST-TFs on glutathione beads, 16-mer random dsDNA library, 0.1% formaldehyde crosslink after washing; high values mean tight binding
Conditions in all cases: protein: recombinant; tags: N-terminal GST; dsDNA, one strand shown
[1] = molecular target: T1, FLI1 (Homo sapiens, UniProt Q01543 1-452)
T1 sequence: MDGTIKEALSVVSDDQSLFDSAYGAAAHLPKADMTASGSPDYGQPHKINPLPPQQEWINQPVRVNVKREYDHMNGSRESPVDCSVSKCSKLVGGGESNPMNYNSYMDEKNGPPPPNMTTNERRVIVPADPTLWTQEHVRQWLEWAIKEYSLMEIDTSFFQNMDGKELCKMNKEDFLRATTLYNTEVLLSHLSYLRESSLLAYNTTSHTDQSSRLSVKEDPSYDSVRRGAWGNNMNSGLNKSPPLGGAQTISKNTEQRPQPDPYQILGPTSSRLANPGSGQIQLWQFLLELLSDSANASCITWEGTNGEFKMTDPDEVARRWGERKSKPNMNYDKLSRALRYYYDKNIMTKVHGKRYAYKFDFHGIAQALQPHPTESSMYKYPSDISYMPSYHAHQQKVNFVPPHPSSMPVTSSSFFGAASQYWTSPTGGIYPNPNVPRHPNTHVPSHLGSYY
Outline: (§1)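 After expression in yeast as GST fusions, human transcription factors were bound to glutathione beads, DNA-barcoded and mixed with a tag-only sample. The pools were incubated with 200 nmole of a 16-mer random double-stranded DNA library in Tris/NaCl/DTT/glycerol buffer (30 min, room temperature), washed and crosslinked with 0.1% formaldehyde. Proximity ligation with BsaI/T4 ligase ran for 1 h at 37 °C, before PCR amplification and sequencing on an Illumina NextSeq500. Binding signal is a hexamer's read frequency for a factor divided by its frequency for the tag-only sample.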

[2] = molecular target: T2, ELK1 (Homo sapiens, UniProt P19419 1-428)
T2 sequence: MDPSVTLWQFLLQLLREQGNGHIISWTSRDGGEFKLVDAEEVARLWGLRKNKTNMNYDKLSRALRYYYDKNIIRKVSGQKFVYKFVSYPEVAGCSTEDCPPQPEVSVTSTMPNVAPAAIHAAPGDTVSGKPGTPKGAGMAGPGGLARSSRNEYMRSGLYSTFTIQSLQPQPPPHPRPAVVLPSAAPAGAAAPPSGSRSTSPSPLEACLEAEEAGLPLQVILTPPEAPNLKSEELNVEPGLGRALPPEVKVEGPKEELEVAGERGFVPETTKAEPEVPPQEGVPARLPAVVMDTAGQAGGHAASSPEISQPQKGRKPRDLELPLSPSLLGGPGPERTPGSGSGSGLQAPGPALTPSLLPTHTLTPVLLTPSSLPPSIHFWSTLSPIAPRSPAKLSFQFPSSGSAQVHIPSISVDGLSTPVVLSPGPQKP
Outline: as §1

[3] = molecular target: T3, GABPA (Homo sapiens, UniProt Q06546 1-454)
T3 sequence: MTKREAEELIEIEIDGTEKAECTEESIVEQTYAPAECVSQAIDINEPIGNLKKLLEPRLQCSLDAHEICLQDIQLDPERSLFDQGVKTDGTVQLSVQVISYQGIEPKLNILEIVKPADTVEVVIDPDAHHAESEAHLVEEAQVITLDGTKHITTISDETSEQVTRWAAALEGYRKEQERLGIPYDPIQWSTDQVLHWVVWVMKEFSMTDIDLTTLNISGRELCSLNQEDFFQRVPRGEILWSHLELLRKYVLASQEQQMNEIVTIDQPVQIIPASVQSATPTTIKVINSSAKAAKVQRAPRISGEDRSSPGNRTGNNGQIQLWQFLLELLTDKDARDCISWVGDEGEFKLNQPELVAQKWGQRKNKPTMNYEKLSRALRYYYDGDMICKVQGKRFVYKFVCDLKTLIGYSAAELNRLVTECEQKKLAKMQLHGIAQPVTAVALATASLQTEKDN
Outline: as §1

[4] = molecular target: T4, ERG (Homo sapiens, UniProt P11308 1-479)
T4 sequence: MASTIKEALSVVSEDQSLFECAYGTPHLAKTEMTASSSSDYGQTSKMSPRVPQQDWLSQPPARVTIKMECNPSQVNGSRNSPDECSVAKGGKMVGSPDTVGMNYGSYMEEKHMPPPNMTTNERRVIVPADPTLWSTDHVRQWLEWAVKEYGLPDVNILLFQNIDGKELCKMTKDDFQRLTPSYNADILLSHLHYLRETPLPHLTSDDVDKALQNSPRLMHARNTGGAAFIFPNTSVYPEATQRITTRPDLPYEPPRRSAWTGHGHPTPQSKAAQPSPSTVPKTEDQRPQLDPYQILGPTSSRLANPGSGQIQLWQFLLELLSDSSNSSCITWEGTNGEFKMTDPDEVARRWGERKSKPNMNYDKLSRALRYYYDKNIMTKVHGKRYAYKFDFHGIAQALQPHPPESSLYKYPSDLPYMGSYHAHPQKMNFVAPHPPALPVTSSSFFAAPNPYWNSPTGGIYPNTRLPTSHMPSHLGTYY
Outline: as §1

[5] = molecular target: ELF1 (Homo sapiens, UniProt P32519 1-619)
Outline: as §1

[6] = molecular target: T5, EHF (Homo sapiens, UniProt Q9NZC4 1-300)
T5 sequence: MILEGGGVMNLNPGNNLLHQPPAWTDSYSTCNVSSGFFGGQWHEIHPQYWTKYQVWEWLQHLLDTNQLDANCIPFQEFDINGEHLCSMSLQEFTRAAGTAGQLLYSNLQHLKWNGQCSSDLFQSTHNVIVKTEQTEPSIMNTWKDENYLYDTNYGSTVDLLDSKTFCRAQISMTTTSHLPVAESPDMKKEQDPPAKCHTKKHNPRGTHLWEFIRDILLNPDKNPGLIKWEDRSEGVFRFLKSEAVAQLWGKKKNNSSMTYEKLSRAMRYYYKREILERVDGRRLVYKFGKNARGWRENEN
Outline: as §1

[7] = molecular target: SPI1 (Homo sapiens, UniProt P17947 1-270)
Outline: as §1

[8] = molecular target: SPIB (Homo sapiens, UniProt Q01892 1-262)
Outline: as §1

[9] = molecular target: T6, ELK3 (Homo sapiens, UniProt P41970 1-407)
T6 sequence: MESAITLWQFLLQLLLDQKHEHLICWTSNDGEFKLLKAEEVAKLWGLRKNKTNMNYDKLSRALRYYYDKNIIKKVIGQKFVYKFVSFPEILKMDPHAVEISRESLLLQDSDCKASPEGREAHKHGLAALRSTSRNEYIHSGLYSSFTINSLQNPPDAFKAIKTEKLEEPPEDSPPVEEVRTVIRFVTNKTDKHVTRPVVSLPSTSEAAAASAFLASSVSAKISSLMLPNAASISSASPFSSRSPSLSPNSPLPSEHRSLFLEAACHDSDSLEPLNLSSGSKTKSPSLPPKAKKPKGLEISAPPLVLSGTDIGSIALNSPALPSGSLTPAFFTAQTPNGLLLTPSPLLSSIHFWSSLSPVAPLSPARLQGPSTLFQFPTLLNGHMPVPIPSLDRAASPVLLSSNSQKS
Outline: as §1

[10] = molecular target: T7, FEV (Homo sapiens, UniProt Q99581 1-238)
T7 sequence: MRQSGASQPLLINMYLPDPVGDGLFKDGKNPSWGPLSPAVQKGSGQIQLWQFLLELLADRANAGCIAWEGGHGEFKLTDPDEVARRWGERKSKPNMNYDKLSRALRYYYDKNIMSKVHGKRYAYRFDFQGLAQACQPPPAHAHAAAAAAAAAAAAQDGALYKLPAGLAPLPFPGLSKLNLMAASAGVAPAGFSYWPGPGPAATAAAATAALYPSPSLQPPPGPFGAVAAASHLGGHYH
Outline: as §1

[11] = molecular target: ETV5 (Homo sapiens, UniProt P41161 1-510)
Outline: as §1

[12] = molecular target: T8, SPIC (Homo sapiens, UniProt Q8N5J4 1-248)
T8 sequence: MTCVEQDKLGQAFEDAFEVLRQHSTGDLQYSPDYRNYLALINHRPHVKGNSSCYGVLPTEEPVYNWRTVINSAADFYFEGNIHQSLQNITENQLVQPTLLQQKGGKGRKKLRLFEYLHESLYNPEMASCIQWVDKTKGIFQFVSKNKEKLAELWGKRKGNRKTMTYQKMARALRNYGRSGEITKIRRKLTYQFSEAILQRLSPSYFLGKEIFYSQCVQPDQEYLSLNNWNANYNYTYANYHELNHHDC
Outline: as §1

[13] = molecular target: ELF4 (Homo sapiens, UniProt Q99607 1-663)
Outline: as §1

[14] = molecular target: ETV1 (Homo sapiens, UniProt P50549 1-477)
Outline: as §1

[15] = molecular target: T9, ERF (Homo sapiens, UniProt P50548 1-548)
T9 sequence: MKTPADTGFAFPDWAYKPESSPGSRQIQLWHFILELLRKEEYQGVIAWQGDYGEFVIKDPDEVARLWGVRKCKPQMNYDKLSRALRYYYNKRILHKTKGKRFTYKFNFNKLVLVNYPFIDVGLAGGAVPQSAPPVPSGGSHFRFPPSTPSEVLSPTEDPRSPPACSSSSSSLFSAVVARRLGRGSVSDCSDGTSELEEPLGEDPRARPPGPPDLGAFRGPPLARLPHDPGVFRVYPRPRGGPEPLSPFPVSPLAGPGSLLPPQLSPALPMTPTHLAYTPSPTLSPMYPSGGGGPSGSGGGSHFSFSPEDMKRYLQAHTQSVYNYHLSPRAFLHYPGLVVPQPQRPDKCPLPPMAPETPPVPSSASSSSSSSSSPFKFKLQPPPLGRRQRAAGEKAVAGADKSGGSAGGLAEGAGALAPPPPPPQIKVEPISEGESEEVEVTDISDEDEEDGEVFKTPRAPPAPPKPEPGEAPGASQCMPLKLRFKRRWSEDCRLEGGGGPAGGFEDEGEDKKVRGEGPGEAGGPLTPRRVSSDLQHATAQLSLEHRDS
Outline: as §1

[16] = molecular target: T10, ETV3L (Homo sapiens, UniProt Q6ZN32 1-361)
T10 sequence: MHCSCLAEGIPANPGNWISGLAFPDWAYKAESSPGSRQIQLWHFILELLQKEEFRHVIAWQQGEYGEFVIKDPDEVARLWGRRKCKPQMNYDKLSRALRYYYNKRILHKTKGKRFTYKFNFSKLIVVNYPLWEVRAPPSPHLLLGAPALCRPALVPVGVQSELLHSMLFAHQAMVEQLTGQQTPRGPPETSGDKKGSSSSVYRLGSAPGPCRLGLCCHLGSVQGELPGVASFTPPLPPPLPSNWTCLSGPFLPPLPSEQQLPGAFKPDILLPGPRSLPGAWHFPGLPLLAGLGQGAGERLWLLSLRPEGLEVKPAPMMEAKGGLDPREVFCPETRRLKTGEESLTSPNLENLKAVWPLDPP
Outline: as §1

[17] = molecular target: T11, ETS2 (Homo sapiens, UniProt P15036 1-469)
T11 sequence: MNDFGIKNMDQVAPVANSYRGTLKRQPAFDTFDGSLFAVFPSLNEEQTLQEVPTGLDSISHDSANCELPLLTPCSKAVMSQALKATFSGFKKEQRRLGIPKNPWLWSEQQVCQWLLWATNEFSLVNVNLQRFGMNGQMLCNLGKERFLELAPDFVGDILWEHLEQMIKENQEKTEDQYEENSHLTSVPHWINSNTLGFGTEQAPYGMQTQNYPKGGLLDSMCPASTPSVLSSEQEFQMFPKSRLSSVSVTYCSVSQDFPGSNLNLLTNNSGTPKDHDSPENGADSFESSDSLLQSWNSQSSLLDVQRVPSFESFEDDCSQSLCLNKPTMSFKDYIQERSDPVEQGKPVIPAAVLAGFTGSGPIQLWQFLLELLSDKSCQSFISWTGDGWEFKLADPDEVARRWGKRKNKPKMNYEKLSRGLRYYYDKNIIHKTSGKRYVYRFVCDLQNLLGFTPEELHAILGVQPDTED
Outline: as §1

[18] = molecular target: T12, SPDEF (Homo sapiens, UniProt O95238 1-335)
T12 sequence: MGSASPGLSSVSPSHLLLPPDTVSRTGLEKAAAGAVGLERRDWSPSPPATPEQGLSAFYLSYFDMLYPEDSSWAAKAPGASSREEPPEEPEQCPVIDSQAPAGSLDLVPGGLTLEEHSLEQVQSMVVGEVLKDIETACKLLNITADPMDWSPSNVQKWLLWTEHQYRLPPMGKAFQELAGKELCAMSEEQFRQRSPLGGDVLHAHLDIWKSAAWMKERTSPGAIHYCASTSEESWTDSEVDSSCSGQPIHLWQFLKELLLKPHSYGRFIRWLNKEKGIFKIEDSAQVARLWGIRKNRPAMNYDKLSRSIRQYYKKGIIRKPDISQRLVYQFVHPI
Outline: as §1

[19] = molecular target: T13, ETV3 (Homo sapiens, UniProt P41162-2 1-143)
T13 sequence: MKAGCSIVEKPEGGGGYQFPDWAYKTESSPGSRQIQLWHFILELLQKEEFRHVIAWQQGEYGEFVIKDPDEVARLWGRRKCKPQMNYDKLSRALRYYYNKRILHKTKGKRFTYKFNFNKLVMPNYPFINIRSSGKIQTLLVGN
Outline: as §1

[20] = molecular target: ETV6 (Homo sapiens, UniProt P41212 1-452)
Outline: as §1

Sequence of ELF4 (Q99607 whole entry): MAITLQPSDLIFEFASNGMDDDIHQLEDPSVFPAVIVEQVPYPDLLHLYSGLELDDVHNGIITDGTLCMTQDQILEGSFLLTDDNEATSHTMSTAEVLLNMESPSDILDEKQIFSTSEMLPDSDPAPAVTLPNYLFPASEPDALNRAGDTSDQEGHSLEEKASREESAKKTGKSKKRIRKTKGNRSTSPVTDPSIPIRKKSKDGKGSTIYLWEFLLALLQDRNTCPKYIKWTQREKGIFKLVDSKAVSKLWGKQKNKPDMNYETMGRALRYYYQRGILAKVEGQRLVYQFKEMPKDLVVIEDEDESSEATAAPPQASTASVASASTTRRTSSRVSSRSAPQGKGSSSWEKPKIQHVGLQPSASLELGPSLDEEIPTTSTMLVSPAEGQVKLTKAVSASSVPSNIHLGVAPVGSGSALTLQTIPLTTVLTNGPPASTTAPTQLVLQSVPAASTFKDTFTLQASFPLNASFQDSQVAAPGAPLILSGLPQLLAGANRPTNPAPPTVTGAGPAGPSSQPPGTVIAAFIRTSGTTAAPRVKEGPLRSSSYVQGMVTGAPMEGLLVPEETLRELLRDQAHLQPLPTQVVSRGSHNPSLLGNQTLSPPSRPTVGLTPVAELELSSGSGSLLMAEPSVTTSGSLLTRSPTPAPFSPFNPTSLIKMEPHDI
Sequence of ETV5 (P41161 whole entry): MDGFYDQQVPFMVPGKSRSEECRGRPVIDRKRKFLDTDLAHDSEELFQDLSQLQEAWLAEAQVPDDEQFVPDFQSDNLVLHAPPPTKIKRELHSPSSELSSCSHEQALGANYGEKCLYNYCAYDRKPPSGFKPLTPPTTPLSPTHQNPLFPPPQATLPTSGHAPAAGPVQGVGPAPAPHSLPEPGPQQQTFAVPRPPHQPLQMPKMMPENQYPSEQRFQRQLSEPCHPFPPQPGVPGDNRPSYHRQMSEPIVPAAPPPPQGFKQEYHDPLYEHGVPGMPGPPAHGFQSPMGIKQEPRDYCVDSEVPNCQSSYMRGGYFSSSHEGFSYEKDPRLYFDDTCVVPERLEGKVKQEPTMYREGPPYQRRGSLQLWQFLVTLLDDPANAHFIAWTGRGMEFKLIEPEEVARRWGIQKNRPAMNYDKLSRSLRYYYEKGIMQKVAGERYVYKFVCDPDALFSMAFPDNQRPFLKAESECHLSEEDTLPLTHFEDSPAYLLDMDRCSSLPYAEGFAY
Sequence of ETV1 (P50549 whole entry): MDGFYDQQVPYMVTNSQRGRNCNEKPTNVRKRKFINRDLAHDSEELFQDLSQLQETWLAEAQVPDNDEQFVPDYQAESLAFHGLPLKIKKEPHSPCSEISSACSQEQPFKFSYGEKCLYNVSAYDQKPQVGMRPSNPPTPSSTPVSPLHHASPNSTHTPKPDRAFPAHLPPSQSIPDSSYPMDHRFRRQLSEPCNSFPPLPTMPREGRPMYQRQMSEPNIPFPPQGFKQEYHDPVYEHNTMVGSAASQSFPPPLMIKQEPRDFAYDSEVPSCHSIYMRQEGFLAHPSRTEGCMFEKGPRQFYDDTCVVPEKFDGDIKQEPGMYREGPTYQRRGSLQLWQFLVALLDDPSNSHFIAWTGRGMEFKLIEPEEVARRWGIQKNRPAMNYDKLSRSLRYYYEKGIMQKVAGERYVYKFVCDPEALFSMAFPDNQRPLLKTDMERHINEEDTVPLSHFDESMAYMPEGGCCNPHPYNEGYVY
Sequence of SPIB (Q01892 whole entry): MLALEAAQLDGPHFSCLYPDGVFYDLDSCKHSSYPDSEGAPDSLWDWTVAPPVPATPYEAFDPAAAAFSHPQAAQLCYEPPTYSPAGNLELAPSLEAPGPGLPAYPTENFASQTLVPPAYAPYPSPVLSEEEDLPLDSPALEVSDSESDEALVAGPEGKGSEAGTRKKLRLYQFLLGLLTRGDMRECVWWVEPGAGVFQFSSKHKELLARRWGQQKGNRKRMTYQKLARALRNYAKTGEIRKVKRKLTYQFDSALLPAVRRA
Sequence of ETV6 (P41212 whole entry): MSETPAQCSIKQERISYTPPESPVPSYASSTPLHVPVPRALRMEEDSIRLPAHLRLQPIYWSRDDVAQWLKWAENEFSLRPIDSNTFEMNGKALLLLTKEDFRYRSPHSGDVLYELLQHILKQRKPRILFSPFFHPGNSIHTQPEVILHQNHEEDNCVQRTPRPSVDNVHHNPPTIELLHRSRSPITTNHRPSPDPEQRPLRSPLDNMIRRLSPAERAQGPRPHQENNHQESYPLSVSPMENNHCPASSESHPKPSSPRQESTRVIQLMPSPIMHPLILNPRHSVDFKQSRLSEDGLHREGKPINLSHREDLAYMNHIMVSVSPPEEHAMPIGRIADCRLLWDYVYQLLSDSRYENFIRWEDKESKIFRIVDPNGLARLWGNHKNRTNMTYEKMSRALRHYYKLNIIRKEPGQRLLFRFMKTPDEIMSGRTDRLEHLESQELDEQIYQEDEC
Sequence of ELF1 (P32519 whole entry): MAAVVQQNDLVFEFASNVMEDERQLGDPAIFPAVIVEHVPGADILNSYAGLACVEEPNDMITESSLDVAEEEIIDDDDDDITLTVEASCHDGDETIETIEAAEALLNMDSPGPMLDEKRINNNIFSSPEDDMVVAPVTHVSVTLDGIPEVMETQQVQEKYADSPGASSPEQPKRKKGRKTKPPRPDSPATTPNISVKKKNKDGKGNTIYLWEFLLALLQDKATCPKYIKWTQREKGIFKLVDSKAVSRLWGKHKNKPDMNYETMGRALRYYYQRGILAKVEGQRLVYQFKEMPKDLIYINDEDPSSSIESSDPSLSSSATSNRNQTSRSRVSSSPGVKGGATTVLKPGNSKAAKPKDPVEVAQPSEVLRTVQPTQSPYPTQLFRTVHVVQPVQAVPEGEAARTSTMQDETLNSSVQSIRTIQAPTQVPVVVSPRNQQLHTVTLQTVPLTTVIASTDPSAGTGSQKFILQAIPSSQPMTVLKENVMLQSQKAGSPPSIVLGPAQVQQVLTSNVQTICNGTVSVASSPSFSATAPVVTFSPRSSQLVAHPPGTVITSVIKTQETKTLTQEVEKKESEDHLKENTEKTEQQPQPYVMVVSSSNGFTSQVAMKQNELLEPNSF

## ACCACC
[1]
  binding signal: 1.1 fold enrichment (6-mer frequency, TF over GST control)
[2]
  binding signal: 1.08 fold enrichment (6-mer frequency, TF over GST control)
[3]
  binding signal: 1.14 fold enrichment (6-mer frequency, TF over GST control)
[4]
  binding signal: 1.11 fold enrichment (6-mer frequency, TF over GST control)
[5]
  binding signal: 1.18 fold enrichment (6-mer frequency, TF over GST control)
[6]
  binding signal: 1.15 fold enrichment (6-mer frequency, TF over GST control)
[7]
  binding signal: 1.1 fold enrichment (6-mer frequency, TF over GST control)
[8]
  binding signal: 1.18 fold enrichment (6-mer frequency, TF over GST control)
[9]
  binding signal: 1.21 fold enrichment (6-mer frequency, TF over GST control)
[10]
  binding signal: 1.18 fold enrichment (6-mer frequency, TF over GST control)
[11]
  binding signal: 1.1 fold enrichment (6-mer frequency, TF over GST control)
[12]
  binding signal: 1.08 fold enrichment (6-mer frequency, TF over GST control)
[13]
  binding signal: 1.14 fold enrichment (6-mer frequency, TF over GST control)
[14]
  binding signal: 1.02 fold enrichment (6-mer frequency, TF over GST control)
[15]
  binding signal: 1.17 fold enrichment (6-mer frequency, TF over GST control)
[16]
  binding signal: 1.08 fold enrichment (6-mer frequency, TF over GST control)
[17]
  binding signal: 1.15 fold enrichment (6-mer frequency, TF over GST control)
[18]
  binding signal: 1.17 fold enrichment (6-mer frequency, TF over GST control)
[19]
  binding signal: 1.08 fold enrichment (6-mer frequency, TF over GST control)
[20]
  binding signal: 1.09 fold enrichment (6-mer frequency, TF over GST control)
